Records with an inconclusive call do not appear. Activity calls are given as the source filed them. Unless noted, the call rests on the fitted dose curve; in most records, active means well fitted curve in the direction sought with a large enough effect; inconclusive means small, poorly fitted or top-dose-only effect, or another doubt; inactive means no such curve, though single readings can be large; an effect the other way counts as inactive or inconclusive.
What was measured:
[1] = molecular target: Glucocorticoid receptor (Homo sapiens) (UniProt P04150); experiment: qHTS assay for small molecule agonists of glucocorticoid receptor signaling (AID 588532; active means well fitted curve in the direction sought with a large enough effect in the signal ratio, with a control signal flat; the % refers to the signal ratio;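 further: 100% = dexamethasone at 0.1 µM and 0% = DMSO only wells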); details: HeLa MMTV-bla, beta-lactamase ratio, agonist, 18 h; stronger effect = higher value; percent of dexamethasone control, DMSO zero
Glucocorticoid receptor (Homo sapiens), sequence (P04150 whole entry, looked up): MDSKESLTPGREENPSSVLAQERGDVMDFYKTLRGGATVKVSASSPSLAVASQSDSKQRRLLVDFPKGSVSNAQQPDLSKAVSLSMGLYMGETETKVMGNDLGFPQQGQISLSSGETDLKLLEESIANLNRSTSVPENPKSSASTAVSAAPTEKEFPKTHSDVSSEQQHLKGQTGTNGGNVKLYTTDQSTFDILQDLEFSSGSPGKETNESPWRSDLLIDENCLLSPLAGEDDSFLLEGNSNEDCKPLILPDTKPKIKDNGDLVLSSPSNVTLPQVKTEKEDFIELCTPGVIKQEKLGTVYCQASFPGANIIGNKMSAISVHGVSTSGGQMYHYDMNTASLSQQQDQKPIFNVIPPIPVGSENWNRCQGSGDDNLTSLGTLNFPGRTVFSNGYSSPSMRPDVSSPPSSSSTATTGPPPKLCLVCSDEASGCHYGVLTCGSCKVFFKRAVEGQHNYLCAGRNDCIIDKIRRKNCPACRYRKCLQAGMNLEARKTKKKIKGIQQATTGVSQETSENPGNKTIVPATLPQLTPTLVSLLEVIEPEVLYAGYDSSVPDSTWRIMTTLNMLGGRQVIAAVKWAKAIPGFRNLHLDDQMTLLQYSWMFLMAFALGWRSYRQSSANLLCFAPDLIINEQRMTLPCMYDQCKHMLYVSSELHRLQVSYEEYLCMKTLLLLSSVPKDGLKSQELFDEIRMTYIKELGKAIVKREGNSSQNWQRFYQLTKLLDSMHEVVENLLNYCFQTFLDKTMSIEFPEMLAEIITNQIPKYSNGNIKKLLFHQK
How it was run: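 Quantitative HTS using CellSensor MMTV-bla HeLa cells in charcoal/dextran-treated serum; compounds tested up to 92 uM. After 18 h at 37 C, CCF4 dye reported reporter induction.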

[2] = qHTS assay for small molecule antagonists of peroxisome proliferator-activated receptor delta signaling (AID 588535); details: HEK293T PPARd-UAS-bla, beta-lactamase FRET ratio, 18 h; 460 nm channel;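 further: cells co-treated with a PPAR-delta agonist as stimulator during compound exposure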
How it was run: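 Cell-based beta-lactamase assay in antagonist mode: 4000 HEK293T PPAR-delta-UAS-bla cells per well, 5 hr preincubation then 18 hr compound incubation at 37 C. IC50 obtained by Hill equation fitting.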

[3] = molecular target: Peroxisome proliferator-activated receptor gamma (Homo sapiens) (UniProt P37231); experiment: qHTS assay for small molecule antagonists of peroxisome proliferator-activated receptor gamma signaling (AID 588537; active means well fitted inhibition curve with a large enough effect in the signal ratio, with a control signal flat, not every such curve was filed as active; the % refers to the signal ratio; further: potency means the concentration at half of the fitted maximal effect); details: HEK293 PPARg-UAS-bla, beta-lactamase ratio, antagonist mode; series mostly up to 76.8 µM
Peroxisome proliferator-activated receptor gamma (Homo sapiens), sequence (P37231 whole entry, looked up): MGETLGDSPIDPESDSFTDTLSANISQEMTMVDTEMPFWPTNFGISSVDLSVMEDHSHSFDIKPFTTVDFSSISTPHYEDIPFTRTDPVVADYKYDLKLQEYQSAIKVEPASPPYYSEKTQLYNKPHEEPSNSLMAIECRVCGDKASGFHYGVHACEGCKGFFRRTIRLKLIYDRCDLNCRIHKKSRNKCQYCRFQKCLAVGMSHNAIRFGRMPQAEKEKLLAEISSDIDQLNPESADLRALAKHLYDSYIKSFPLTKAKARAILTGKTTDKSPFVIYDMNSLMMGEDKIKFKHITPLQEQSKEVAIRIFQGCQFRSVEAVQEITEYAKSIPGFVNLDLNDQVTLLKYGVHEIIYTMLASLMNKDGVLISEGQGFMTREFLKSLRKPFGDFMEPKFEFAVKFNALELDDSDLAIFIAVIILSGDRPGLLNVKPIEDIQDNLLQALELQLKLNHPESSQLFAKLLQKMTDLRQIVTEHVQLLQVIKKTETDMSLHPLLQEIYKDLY
How it was run: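 Inhibitors of agonist-stimulated UAS-bla reporter activity were sought in HEK293 cells; rosiglitazone (50 nM) defined full signal and DMSO baseline. Curves fitted to Hill model gave IC50 and efficacy.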

[4] = molecular target: Thyroid hormone receptor beta (Homo sapiens) (UniProt P10828); experiment: qHTS assay for small molecule agonists of thyroid hormone receptor beta signaling (AID 588545; calls by dose curve;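 further: 0% = DMSO only and 100% = 10 nM T3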); details: TR-UAS-bla GripTite HEK 293, beta-lactamase ratio, agonist mode, 18 h; series mostly up to 76.7 µM
Thyroid hormone receptor beta (Homo sapiens), sequence (P10828 whole entry, looked up): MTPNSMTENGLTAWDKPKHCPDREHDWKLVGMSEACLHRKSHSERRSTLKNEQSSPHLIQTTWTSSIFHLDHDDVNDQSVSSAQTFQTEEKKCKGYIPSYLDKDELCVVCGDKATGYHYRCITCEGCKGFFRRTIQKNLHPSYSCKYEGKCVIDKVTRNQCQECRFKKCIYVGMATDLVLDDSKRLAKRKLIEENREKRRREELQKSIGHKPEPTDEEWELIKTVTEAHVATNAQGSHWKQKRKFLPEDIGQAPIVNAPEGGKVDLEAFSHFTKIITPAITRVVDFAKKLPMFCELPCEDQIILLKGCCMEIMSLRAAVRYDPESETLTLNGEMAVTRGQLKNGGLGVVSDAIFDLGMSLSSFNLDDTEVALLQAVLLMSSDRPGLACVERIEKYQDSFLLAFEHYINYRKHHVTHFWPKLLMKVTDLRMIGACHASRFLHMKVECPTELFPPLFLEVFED
How it was run: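 Stimulation of a TR-driven beta-lactamase reporter was quantified in GripTite HEK 293 cells. Compound series ran for 18 hrs; curves were normalized to T3 and DMSO controls and fitted to yield EC50.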

[5] = qHTS assay for small molecule activators of the p53 signaling pathway (AID 651743; active means well fitted activation curve with a large enough effect in the signal ratio, not every such curve was filed as active; the % refers to the signal ratio; further: % of control where 0% means no effect); details: HCT-116 p53RE-bla, beta-lactamase FRET ratio, 16 h; activation: stronger effect = higher value
How it was run: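 Screen for p53 pathway agonists uses stably transfected p53RE-bla HCT-116 cells, 4,000 per well, treated 16 h at 37 C with compounds in DMSO.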

[6] = molecular target: Peroxisome proliferator-activated receptor alpha (Homo sapiens) (UniProt Q07869); experiment: qHTS assay for small molecule agonists of the peroxisome proliferator-activated receptor alpha (PPARalpha) signaling pathway (AID 651778); details: PathHunter PPARalpha complementation, chemiluminescence, 6 h; max response: stronger effect = higher value; further: % of control where 0% means no effect
Peroxisome proliferator-activated receptor alpha (Homo sapiens), sequence (Q07869 whole entry, looked up): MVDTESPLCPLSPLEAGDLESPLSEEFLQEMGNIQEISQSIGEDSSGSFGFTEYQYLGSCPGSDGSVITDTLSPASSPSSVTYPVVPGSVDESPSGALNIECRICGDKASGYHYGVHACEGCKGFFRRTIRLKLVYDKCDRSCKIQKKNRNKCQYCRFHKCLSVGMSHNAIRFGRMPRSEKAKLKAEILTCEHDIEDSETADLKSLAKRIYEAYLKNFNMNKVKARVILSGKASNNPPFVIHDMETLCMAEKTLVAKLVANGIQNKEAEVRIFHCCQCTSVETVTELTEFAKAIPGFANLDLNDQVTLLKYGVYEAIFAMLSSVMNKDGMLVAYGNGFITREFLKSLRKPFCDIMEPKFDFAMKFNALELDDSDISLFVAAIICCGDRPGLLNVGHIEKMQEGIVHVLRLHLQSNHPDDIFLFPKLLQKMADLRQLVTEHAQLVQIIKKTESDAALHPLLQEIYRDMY
How it was run: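 Chemiluminescence from complemented enzyme reported PPARalpha activation in cells after 6 hr of compound treatment at 37 C. The detection reagent was incubated for 60 min at room temperature, and compounds were scored as agonists.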

[7] = qHTS assay for small molecule agonists of the antioxidant response element (ARE) signaling pathway measured by Nrf2-dependant transcriptional activity - cell viability counter screen (AID 720653; active means well fitted curve in the direction sought with a large enough effect in the repeat runs; an effect the other way counts as inactive or inconclusive; further: on the % scale 0 is the no-effect control and ±100 the full control effect); details: ARE-bla HepG2 viability, CellTiter-Glo ATP luminescence, 16 h; max response: stronger effect = lower value
How it was run: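 Cytotoxicity counter screen: intracellular ATP quantified by CellTiter-Glo luminescence in the same ARE-bla HepG2 plates, after 16 h compound exposure and a 2 h beta-lactamase substrate step.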

[8] = qHTS assay for cell viability of HEK293 cells (AID 743288); details: ATP luminescence (CellTiter-Glo), 18 h; max response: stronger effect = lower value; further: on the % scale 0 is the no-effect control and ±100 the full control effect; nearly all actives have a fitted effect of over 50% in size
How it was run: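 Total intracellular ATP, measured with a luciferase-coupled reagent, indicates the number of viable HEK293 cells. Exposure to test chemicals lasts 18 h at 37 C in 1,536-well format at 2,000 cells/well.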

[9] = qHTS assay for cell viability of the p53RE-bla HCT-116 cell line (AID 743292); details: p53RE-bla HCT-116 viability, ATP luminescence, 16 h; series mostly up to 95 µM; further: on the % scale 0 is the no-effect control and ±100 the full control effect; nearly all actives have a fitted effect of over 55% in size
How it was run: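 Viability of compound-treated p53RE-bla HCT-116 cells is taken from ATP-dependent luciferase luminescence. Treatment lasts 16 h at 37 C after a 5 h settling period; detection follows 30 min at room temperature.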

[10] = molecular target: Vitamin D3 receptor (Homo sapiens) (UniProt P11473); experiment: qHTS assay for small molecule antagonists of vitamin D receptor signaling (AID 588541; calls by dose curve;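 further: receptor activated by calcitriol during compound treatment; on the % scale 0 is the no-effect control and ±100 the full control effect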); details: HEK293T VDR-UAS-bla, beta-lactamase ratio, antagonist mode; series mostly up to 76.7 µM
Vitamin D3 receptor (Homo sapiens), sequence (P11473 whole entry, looked up): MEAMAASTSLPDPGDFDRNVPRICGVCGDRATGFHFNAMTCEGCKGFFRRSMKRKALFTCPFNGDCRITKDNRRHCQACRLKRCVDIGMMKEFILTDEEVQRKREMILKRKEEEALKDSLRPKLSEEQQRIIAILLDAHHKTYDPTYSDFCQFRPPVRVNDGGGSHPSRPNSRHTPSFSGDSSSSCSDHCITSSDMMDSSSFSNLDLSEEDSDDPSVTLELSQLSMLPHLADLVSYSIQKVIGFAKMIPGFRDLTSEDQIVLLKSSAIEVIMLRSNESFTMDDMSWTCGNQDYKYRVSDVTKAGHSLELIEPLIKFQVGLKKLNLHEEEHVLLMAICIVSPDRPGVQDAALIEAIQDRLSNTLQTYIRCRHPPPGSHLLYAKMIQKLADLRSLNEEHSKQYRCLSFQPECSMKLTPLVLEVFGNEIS
How it was run: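 Antagonist-mode beta-lactamase reporter assay: HEK293T VDR-UAS-bla cells were exposed to titrated compound alongside 1-alpha,25-dihydroxyvitamin D3 at 3 nM final for 16 h. Values were normalized to the 50 nM agonist control and DMSO basal, with IC50 and efficacy from Hill equation fits.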

[11] = molecular target: Vitamin D3 receptor (Homo sapiens) (UniProt P11473); experiment: qHTS assay for small molecule agonists of vitamin D receptor signaling (AID 588543; calls by dose curve;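 further: 0% = DMSO basal and 100% = reference agonist control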); details: HEK293T VDR-UAS-bla, beta-lactamase ratio, 16 h; series mostly up to 76.8 µM
How it was run: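 Agonist-mode beta-lactamase reporter: HEK293T VDR-UAS-bla cells in charcoal-stripped 2% FBS, compound series 16 h 37 C, CCF4 2 h RT. EC50 from Hill fit, scaled against DMSO and 50 nM calcitriol control.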

[12] = qHTS assay for environmental chemicals that activate the Aryl hydrocarbon Receptor (AhR) signaling pathway (AID 651777); details: 1A2-DRE human hepatoma cells, luciferase, 24 h; activation: stronger effect = higher value; further: % of control where 0% means no effect; nearly all actives have a fitted effect of over 15% in size
How it was run: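 Quantitative HTS in stably transfected human liver-derived cells whose luciferase gene sits downstream of the CYP1A2 promoter and dioxin response element. After 24 hr exposure at 37 C, One-Glo luminescence was measured.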

[13] = qHTS assay for small molecule agonists of the antioxidant response element (ARE) signaling pathway measured by Nrf2-dependant transcriptional activity (AID 720636; active means well fitted curve in the direction sought with a large enough effect in the repeat runs; an effect the other way counts as inactive or inconclusive; further: % of control where 0% means no effect); details: ARE-luc HepG2, Nrf2 luciferase reporter, 16 h; series mostly up to 92.4 µM
How it was run: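 Quantitative HTS format in HepG2 cells stably expressing an ARE-luciferase reporter; 16 hr compound treatment at 37 C, luciferase signal detected with ONE-Glo.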

[14] = molecular target: Nuclear receptor subfamily 1 group I member 2 (Rattus norvegicus) (UniProt Q9R1A7); experiment: qHTS assay for small molecule activators of the rat pregnane X receptor (rPXR) signaling pathway (AID 651751; call rule not given here; further: 0% is about no effect); details: rPXR reporter cells, luciferase (One-Glo), 24 h
Nuclear receptor subfamily 1 group I member 2 (Rattus norvegicus), sequence (Q9R1A7 whole entry, looked up): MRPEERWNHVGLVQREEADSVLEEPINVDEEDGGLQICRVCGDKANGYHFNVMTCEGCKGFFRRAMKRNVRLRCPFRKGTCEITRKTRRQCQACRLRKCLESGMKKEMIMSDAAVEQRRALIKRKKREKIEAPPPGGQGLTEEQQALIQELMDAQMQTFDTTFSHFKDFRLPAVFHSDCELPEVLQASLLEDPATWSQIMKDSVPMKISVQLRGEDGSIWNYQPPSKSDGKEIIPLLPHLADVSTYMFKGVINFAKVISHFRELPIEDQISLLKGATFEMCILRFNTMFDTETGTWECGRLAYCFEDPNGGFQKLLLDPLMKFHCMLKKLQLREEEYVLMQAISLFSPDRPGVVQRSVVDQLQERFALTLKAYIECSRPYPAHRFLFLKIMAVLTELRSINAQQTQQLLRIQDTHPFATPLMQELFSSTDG

[15] = molecular target: Peroxisome proliferator-activated receptor gamma (Homo sapiens) (UniProt P37231); experiment: qHTS assay for small molecule agonists of peroxisome proliferator-activated receptor gamma signaling (AID 588536; active means well fitted curve in the direction sought with a large enough effect in the signal ratio, with a control signal flat, not every such curve was filed as active; the % refers to the signal ratio;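 further: 0% = DMSO basal wells and 100% = rosiglitazone at 2 µM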); details: HEK293 PPARg-UAS-bla, beta-lactamase ratio, 16 h, percent of rosiglitazone response, DMSO as zero; series mostly up to 76.7 µM
How it was run: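 HEK293 UAS-bla reporter line, 1% charcoal/dextran FBS; titration, 16 h, 37 C; CCF4 loading 2 h RT; fluorescence 460/530 nm. Normalized to rosiglitazone 2 uM = 100%, DMSO = 0%.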

[16] = qHTS assay for small molecule antagonists of retinoid X receptor alpha signaling (AID 588546; active means well fitted inhibition curve with a large enough effect in the signal ratio, with a control signal flat, not every such curve was filed as active; the % refers to the signal ratio;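 further: cells stimulated with 9-cis-retinoic acid as agonist; on the % scale 0 is the no-effect control and ±100 the full control effect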); details: HEK293T RXRa-UAS-bla, beta-lactamase ratio, antagonist mode; measured here: W530 green channel, cytotoxicity proxy
How it was run: (§1)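 Beta-lactamase reporter inhibition, read as CCF4 fluorescence ratio (ex 405, em 460/530 nm) after 2 h at RT. HEK293T UAS-bla cells, 2500/well, were stimulated with 9-cis-RA at 500 or 100 nM final alongside test compound for 18 h at 37 C.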

[17] = molecular target: Retinoic acid receptor RXR-alpha (Homo sapiens) (UniProt P19793); experiment: as above; details: HEK293T RXRa-UAS-bla, beta-lactamase ratio, antagonist mode
Retinoic acid receptor RXR-alpha (Homo sapiens), sequence (P19793 whole entry, looked up): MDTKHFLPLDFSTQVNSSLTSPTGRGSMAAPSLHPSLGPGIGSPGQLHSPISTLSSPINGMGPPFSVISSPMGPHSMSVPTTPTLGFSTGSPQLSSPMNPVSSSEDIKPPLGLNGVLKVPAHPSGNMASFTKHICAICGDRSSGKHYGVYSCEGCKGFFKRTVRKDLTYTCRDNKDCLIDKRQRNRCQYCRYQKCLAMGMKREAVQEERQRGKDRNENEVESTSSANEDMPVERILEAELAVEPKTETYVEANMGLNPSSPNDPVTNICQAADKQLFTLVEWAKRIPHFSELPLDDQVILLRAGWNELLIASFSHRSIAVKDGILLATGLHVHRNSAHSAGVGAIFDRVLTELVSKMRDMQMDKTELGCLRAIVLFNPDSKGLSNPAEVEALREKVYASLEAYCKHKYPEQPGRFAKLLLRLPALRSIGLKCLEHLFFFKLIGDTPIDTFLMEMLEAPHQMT
How it was run: as §1

[18] = qHTS assay for small molecule activators of the human pregnane X receptor (PXR) signaling pathway (AID 720659; call rule not given here; further: 0% is about no effect); details: DPX-2 HepG2 CYP3A4-luciferase, 24 h; series mostly up to 92.3 µM
[19] = qHTS assay for small molecule agonists of retinoid X receptor alpha signaling (AID 588544; calls by dose curve;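 on activation: 0% = DMSO basal wells and 100% = reference agonist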); details: HEK293T RXRa-UAS-bla, beta-lactamase reporter, 18 h; 530 nm emission
[20] = molecular target: Retinoic acid receptor RXR-alpha (Homo sapiens) (UniProt P19793); experiment: as above; details: HEK293T RXRa-UAS-bla, beta-lactamase reporter, 18 h; series mostly up to 76.7 µM

CC(C)C[C@H](NC(=O)OCC1c2ccccc2-c2ccccc21)C(=O)O
inactive: activation [1] -5.5% | Potency [3] | Potency [4] | activation [5] -3.17% | max response [6] 11.8% | max response [7] -7.25% | max response [8] -22.2% | Potency [9]
59%: max response [2]

Oc1ccc(C(c2ccc(O)cc2)C(Cl)(Cl)Cl)cc1
inactive: activation [1] 1.17% | Potency [10] | outcome [11] | Potency [4] | activation [5] -3.4% | activation [12] 10% | max response [6] -1.42% | Potency [13] | max response [7] -3.02% | max response [8] -13.2% | Potency [9] | max response [14] 2.83%

CS(C)=O
-13.1%: max response [16]
23%: max response [2]
inactive: activation [1] -5.87% | outcome [15] | Potency [3] | Potency [10] | outcome [11] | Potency [4] | max response [17] 10.4% | activation [5] 1.22% | activation [12] 0.193% | max response [6] 0.892% | Potency [13] | max response [7] 16.4% | max response [8] 1.99% | Potency [9] | max response [14] 2.97% | outcome [18]

COCCOCCOCCOC
inactive: activation [1] -5.4% | outcome [15] | Potency [3] | Potency [10] | Potency [20] | Potency [4] | max response [17] 2.59% | activation [5] 0.451% | activation [12] -0.0635% | max response [6] -0.298% | max response [7] 1.56% | max response [8] -11.9% | Potency [9] | max response [14] -0.732% | outcome [18]
-14.6%: max response [19]
0.474%: max response [16]

O=C(O)CCCCCCC(=O)O
-8.49%: max response [16]
5.03%: max response [19]
inactive: activation [1] -13.8% | outcome [15] | Potency [3] | Potency [10] | outcome [11] | Potency [20] | Potency [4] | activation [5] -5.91% | activation [12] -0.962% | max response [6] -2.36% | Potency [13] | max response [7] -7.95% | max response [8] -8.35% | Potency [9] | max response [14] -0.548% | outcome [18]

O=C(O)C1(C(=O)Nc2ccc(Cl)cc2Cl)CC1
active: Potency [3] 44.7 µM
8.82%: max response [16]
inactive: Potency [10] | outcome [11] | Potency [4] | max response [7] -1.63% | max response [8] -9.45% | Potency [9] | outcome [18]

CCCCCCC(C)(C)S
-19.5%: max response [19]
inactive: activation [1] -11% | outcome [15] | Potency [3] | Potency [20] | Potency [4] | max response [17] 4.42% | activation [12] -1.46% | Potency [13] | max response [7] -9.96% | max response [8] -17.8% | Potency [9] | max response [14] -1.98% | outcome [18]
-14.4%: max response [16]

From PubChem BioAssay (NCATS)
